Laboratory results as given in the supplement of paper PMC10849652.
Of roughly 7,900 targets only a part is listed; those with a hit were picked by preference. About 0.6% of all pairs of compound and target were hits. Values without a mark were called inactive.

Experiments:
Test in all cases: log2 fold change, soluble protein after heating vs DMSO (PISA); higher = thermal stabilisation; K562 cells, 10 uM, 30 min; active = over 0.2 and 3.5 SD of the protein, either way, in both replicates (recomputed)
[1] = compound: CC1=C(C=C(C=C1)NC(=O)C2=CC(=CC=C2)C(C)(C)C#N)NC3=CC4=C(C=C3)N=CN(C4=O)C
Method in brief: (§1)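 K562 cells at 2×10^6 cells/mL were exposed to 10 μM compound for 30 min, then aliquots were heated for 3 min across 48°C-58°C, pooled, and extracted in PBS containing 0.5% NP-40 at 4°C. The supernatant after 21,000xg for 90 min was taken as soluble protein and measured by TMTpro 16plex LC-MS/MS with channel sums equalised. Thermal stability is reported relative to control samples, with values from duplicates. Fold changes are given on a log2 scale.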

[2] = compound: CC1=C(C=C(C=C1)NC(=O)C2=CC(=CC=C2)N(C)C)NC(=O)C3=CC=C(C=C3)O
Method in brief: as §1

[3] = compound: CC1=CC=C(C=C1)SC2=C3C=C(SC3=CN=C2)C(=O)N
Method in brief: as §1

[4] = compound: CC1=NC(=CC=C1)C2=C(N=C(N2)C(C)(C)C)C3=CC4=NC=CN=C4C=C3
Method in brief: as §1

Nexturastat A = compound: CCCCN(Cc1ccc(C(=O)NO)cc1)C(=O)Nc1ccccc1 [Nexturastat A]
Method in brief: as §1

vemurafenib = compound: CCCS(=O)(=O)Nc1ccc(F)c(C(=O)c2c[nH]c3ncc(-c4ccc(Cl)cc4)cc23)c1F [vemurafenib]
Method in brief: as §1

[5] = compound: CCCS(=O)(=O)Nc1ccc(F)c(C(=O)c2c[nH]c3ncc(Cl)cc23)c1F
Method in brief: as §1

[6] = compound: CCCc1cc(C)[nH]c(=O)c1CNC(=O)c1cc(-c2ccnc(N3CCN(C)CC3)c2)cc2c1cnn2C(C)C
Method in brief: as §1

givinostat = compound: CCN(CC)Cc1ccc2cc(COC(=O)Nc3ccc(C(=O)NO)cc3)ccc2c1 [givinostat]
Method in brief: as §1

barasertib = compound: CCN(CCCOc1ccc2c(Nc3cc(CC(=O)Nc4cccc(F)c4)[nH]n3)ncnc2c1)CCOP(=O)(O)O [barasertib]
Method in brief: as §1

[7] = compound: CC[C@@H]1C(=O)N(C)c2cnc(Nc3ccc(C(=O)NC4CCN(C)CC4)cc3OC)nc2N1C1CCCC1
Method in brief: as §1

volasertib = compound: CC[C@@H]1C(=O)N(C)c2cnc(Nc3ccc(C(=O)N[C@H]4CC[C@H](N5CCN(CC6CC6)CC5)CC4)cc3OC)nc2N1C(C)C [volasertib]
Method in brief: as §1

[8] = compound: CC[C@H](C)N1C=C(C2=C(C=C(C=C21)C3=CN=C(C=C3)N4CCNCC4)C(=O)NCC5=C(C=C(NC5=O)C)C)C
Method in brief: as §1

epoxomicin = compound: CC[C@H](C)[C@@H](C(=O)N[C@@H]([C@@H](C)O)C(=O)N[C@@H](CC(C)C)C(=O)[C@]1(CO1)C)NC(=O)[C@H]([C@@H](C)CC)N(C)C(=O)C [epoxomicin]
Method in brief: as §1

[9] = compound: CCn1c(C(=O)N(C2CC2)C2CC2)cc2c3c(ncn3C)c(Nc3cc(C)n(C)n3)nc21
Method in brief: as §1

[10] = compound: CCn1cc(-c2ccnc3[nH]c(-c4cccc(CN(C)C)c4)cc23)c(-c2ccc(NC(=O)N(C)C)cc2)n1
Method in brief: as §1

[11] = compound: CN(C)CC(=O)Nc1ccc2[nH]c(=O)c3ccccc3c2c1
Method in brief: as §1

rosiglitazone = compound: CN(CCOC1=CC=C(C=C1)C[C@H]2C(=O)NC(=O)S2)C3=CC=CC=N3 (racemic) [rosiglitazone]
Method in brief: as §1

[12] = compound: CN1C2=C(C3=C1C(=O)N(N=C3)CC4=CC(=CC=C4)N)SC(=C2)S(=O)C
Method in brief: as §1

[13] = compound: CN1CCC(CNc2ccc3ncc(-c4cccc(OC(F)(F)F)c4)n3n2)CC1
Method in brief: as §1

UniProt P49643, sequence (P49643 whole entry, looked up): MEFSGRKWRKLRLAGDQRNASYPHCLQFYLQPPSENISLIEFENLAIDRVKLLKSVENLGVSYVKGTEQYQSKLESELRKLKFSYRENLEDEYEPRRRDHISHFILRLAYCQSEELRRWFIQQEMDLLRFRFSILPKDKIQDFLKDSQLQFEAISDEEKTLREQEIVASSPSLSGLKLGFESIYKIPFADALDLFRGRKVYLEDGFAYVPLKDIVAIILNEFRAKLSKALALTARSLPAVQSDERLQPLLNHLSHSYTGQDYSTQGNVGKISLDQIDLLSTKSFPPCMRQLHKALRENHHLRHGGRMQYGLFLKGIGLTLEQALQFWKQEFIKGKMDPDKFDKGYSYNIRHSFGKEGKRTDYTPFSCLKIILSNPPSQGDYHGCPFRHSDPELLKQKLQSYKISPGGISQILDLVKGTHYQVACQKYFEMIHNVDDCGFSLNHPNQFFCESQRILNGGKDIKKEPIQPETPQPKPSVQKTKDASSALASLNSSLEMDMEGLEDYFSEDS
UniProt Q5VU43, sequence (Q5VU43 whole entry, looked up): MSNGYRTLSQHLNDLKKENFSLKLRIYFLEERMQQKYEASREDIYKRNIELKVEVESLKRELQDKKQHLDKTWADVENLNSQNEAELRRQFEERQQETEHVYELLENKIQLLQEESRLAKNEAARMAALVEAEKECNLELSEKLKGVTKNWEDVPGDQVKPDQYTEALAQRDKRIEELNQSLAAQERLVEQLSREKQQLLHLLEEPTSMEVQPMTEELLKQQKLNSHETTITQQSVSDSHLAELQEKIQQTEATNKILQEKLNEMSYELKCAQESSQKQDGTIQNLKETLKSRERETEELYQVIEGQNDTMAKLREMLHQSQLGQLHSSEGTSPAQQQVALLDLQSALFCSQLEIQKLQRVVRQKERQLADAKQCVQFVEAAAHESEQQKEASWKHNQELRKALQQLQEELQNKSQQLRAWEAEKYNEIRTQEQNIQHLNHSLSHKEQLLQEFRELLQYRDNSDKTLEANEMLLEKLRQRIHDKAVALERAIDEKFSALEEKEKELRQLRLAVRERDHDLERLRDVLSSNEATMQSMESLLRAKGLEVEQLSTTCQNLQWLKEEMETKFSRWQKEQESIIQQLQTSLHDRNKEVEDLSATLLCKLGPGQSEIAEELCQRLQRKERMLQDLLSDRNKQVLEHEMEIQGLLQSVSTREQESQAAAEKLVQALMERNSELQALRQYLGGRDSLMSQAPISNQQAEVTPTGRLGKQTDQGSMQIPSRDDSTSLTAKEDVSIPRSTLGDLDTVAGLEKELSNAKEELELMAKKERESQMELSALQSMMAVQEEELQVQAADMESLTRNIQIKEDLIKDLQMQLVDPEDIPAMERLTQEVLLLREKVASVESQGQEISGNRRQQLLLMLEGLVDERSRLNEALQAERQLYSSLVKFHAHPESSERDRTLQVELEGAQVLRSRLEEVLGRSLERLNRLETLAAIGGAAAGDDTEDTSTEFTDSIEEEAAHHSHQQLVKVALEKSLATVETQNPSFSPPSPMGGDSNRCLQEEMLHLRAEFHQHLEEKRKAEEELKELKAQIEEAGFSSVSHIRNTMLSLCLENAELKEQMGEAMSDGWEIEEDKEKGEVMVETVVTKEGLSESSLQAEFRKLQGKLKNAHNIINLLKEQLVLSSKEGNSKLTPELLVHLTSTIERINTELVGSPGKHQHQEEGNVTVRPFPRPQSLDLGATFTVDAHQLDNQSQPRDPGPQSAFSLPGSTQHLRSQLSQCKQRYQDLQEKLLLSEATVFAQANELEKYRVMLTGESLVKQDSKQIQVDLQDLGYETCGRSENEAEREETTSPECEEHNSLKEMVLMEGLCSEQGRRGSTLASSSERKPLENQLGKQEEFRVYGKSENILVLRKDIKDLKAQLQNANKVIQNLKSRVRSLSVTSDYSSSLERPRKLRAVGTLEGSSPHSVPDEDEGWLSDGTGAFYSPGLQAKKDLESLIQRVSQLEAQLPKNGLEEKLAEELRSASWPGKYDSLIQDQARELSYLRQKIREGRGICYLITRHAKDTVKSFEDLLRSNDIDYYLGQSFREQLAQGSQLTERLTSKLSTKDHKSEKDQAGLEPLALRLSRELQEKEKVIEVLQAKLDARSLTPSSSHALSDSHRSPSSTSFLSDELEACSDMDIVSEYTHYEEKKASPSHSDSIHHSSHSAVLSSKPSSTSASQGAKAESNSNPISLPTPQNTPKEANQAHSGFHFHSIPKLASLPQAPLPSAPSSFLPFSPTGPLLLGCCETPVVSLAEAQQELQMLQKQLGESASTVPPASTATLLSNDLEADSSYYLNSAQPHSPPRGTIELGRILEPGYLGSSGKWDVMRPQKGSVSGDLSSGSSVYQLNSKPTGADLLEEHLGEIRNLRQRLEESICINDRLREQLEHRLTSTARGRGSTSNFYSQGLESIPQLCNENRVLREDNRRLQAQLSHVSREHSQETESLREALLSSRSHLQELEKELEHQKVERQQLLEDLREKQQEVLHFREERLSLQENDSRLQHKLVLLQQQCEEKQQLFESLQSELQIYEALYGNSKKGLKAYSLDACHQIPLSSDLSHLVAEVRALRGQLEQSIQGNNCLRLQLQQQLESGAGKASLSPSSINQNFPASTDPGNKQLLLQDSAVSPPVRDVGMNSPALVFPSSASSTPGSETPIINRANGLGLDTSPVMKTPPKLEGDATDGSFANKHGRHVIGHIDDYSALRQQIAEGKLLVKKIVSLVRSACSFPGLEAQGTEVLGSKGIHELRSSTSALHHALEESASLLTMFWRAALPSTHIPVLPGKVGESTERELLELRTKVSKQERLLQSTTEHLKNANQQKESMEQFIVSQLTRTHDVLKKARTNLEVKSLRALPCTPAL
UniProt Q9NR22, sequence (Q9NR22 whole entry, looked up): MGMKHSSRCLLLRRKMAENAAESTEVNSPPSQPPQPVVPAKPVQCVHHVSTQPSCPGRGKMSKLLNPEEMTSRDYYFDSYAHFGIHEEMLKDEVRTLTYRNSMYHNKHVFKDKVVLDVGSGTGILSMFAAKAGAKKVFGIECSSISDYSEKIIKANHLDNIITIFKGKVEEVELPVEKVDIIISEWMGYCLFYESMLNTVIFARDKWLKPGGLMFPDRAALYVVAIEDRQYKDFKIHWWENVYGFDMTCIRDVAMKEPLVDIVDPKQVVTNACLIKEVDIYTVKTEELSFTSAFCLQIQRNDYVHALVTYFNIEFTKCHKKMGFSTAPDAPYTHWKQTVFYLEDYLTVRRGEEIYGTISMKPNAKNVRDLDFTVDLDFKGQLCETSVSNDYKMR
UniProt Q9Y244, sequence (Q9Y244 whole entry, looked up): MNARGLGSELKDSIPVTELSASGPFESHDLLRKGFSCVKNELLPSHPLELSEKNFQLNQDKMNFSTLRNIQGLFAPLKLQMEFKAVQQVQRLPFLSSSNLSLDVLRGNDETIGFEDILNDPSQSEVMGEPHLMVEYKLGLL
UniProt Q8TBX8, sequence (Q8TBX8 whole entry, looked up): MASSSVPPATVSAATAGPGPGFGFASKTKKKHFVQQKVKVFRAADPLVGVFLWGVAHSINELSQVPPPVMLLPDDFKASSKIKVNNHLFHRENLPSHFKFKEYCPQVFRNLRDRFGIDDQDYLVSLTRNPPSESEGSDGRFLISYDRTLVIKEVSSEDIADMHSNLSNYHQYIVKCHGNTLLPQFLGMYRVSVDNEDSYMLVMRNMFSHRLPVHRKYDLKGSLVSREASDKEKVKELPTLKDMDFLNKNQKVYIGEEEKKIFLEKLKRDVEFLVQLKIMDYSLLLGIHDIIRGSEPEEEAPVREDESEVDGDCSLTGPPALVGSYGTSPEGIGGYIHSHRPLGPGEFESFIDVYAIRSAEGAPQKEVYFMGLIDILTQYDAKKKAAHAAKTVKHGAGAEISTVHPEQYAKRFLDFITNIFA
UniProt Q9UNM6, sequence (Q9UNM6 whole entry, looked up): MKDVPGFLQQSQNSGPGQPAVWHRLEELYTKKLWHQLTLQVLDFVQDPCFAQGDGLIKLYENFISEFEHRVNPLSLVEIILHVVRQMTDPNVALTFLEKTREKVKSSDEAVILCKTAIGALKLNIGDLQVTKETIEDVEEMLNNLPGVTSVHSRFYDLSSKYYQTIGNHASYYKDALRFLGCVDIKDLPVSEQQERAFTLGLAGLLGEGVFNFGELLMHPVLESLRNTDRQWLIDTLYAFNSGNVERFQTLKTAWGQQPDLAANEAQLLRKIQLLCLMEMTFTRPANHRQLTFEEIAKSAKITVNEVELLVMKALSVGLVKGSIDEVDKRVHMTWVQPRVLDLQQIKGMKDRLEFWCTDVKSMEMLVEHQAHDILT
UniProt O43242, sequence (O43242 whole entry, looked up): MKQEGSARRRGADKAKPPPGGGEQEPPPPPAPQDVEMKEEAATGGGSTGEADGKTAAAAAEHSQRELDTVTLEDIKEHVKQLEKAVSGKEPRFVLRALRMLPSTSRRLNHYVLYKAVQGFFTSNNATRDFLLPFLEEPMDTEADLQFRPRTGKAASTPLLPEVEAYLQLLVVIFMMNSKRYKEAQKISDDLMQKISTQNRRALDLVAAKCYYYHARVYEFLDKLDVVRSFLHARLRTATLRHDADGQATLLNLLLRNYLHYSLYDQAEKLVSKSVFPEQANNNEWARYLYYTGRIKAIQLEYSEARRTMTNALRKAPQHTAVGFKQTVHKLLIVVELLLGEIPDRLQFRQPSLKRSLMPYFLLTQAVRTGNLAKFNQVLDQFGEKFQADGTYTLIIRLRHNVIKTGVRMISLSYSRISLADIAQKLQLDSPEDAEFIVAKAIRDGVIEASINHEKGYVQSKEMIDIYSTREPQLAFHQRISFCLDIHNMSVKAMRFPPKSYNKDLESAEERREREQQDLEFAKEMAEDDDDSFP
UniProt P51665, sequence (P51665 whole entry, looked up): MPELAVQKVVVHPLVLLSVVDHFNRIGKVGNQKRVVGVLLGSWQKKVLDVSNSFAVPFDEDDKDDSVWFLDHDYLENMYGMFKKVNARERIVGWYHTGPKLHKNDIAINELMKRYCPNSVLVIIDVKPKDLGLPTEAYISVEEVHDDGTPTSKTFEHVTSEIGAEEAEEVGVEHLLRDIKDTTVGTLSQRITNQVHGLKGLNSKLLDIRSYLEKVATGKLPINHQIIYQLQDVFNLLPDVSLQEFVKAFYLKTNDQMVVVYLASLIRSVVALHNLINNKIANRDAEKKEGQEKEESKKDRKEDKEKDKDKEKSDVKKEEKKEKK

Row | Target | log2 fold change [1] | log2 fold change [2] | log2 fold change [3] | log2 fold change [4] | log2 fold change (Nexturastat A) | log2 fold change (vemurafenib) | log2 fold change [5] | log2 fold change [6] | log2 fold change (givinostat) | log2 fold change (barasertib) | log2 fold change [7] | log2 fold change (volasertib) | log2 fold change [8] | log2 fold change (epoxomicin) | log2 fold change [9] | log2 fold change [10] | log2 fold change [11] | log2 fold change (rosiglitazone) | log2 fold change [12] | log2 fold change [13]
1 | PIP4K2C (UniProt Q8TBX8) | -0.003 | -0.06 | 0.073 | 0.007 | -0.046 | -0.035 | 0 | -0.029 | -0.047 | -0.016 | 1.12 (active) | 1.19 (active) | -0.096 | -0.022 | 0.001 | 0.05 | -0.016 | 0.046 | 0.699 | 0.384
2 | PSMD3 (UniProt O43242) | 0.023 | 0.022 | -0.052 | -0.024 | 0.065 | -0.06 | -0.032 | 0.034 | -0.028 | -0.066 | 0.039 | 0.133 | 0 | -0.337 (active) | 0.01 | 0.02 | -0.01 | -0.01 | 0.027 | 0.067
3 | PSMB6 (UniProt P28072) | 0.002 | 0.306 | -0.036 | -0.001 | -0.019 | -0.038 | -0.062 | -0.024 | -0.025 | -0.04 | 0.029 | 0.195 | -0.055 | -0.241 (active) | 0.013 | 0.259 | -0.019 | -0.027 | 0.053 | 0.03
4 | PLCB3 (UniProt Q01970) | 0.033 | -0.04 | 0.021 | 0.033 | -0.019 | 0.024 | 0.045 | -0.032 | -0.014 | 0.018 | -0.05 | -0.037 | 0.044 | 0.009 | 0.026 | -0.08 | 0.02 | 0.058 | -0.009 | -0.246 (active)
5 | PHAX (UniProt Q9H814) | -0.019 | 0.013 | 0.022 | -0.043 | 0.02 | 0.002 | -0.019 | -0.045 | -0.076 | -0.008 | -0.03 | -0.106 | 0.027 | -0.041 | 0.014 | 0.111 | 0.011 | -0.007 | -0.054 | 0.042
6 | POLR2M (UniProt P0CAP2) | 0.007 | -0.014 | 0.027 | 0 | -0.019 | 0.021 | -0.062 | 0 | -0.031 | -0.009 | 0.084 | 0.026 | 0.013 | -0.018 | -0.022 | 0.034 | 0.004 | 0.045 | -0.028 | 0.037
7 | PSMD7 (UniProt P51665) | -0.011 | -0.005 | -0.047 | -0.038 | 0.145 | -0.073 | -0.029 | 0.045 | -0.03 | -0.05 | 0.027 | 0.205 | 0 | -0.236 | 0.01 | 0.027 | -0.019 | -0.047 | 0.083 | 0.06
8 | PRMT8 (UniProt Q9NR22) | 0.285 | -0.033 | 0.097 | 0.016 | -0.125 | 0.028 | 0.156 | -0.009 | -0.043 | 0.031 | 0.019 | -0.074 | 0.011 | 0.017 | 0.035 | -0.087 | -0.022 | -0.026 | -0.117 | -0.009
9 | PCNT (UniProt O95613) | -0.104 | 0.068 | -0.117 | -0.116 | 0.007 | -0.122 | -0.103 | -1.05 | 0.255 | 0.045 | 0.08 | 0.131 | -0.147 | -0.177 | -0.105 | -0.002 | -0.101 | 0.05 | 0.158 | -0.567 (active)
10 | PRIM2 (UniProt P49643) | -0.028 | -0.018 | -0.019 | 0.054 | 0.017 | 0.054 | 0.03 | 0.023 | 0.085 | 0.08 | -0.119 | -0.285 (active) | 0.147 | 0.02 | -0.041 | -0.07 | 0.076 | 0.065 | 0.013 | -0.131
11 | PDE4DIP isoform 4 (UniProt Q5VU43) | -0.027 | -0.049 | -0.012 | -0.044 | 0.358 (active) | -0.034 | -0.01 | -0.023 | 0.021 | 0.083 | 0.013 | 0.005 | -0.071 | -0.012 | -0.004 | -0.009 | -0.035 | 0.003 | -0.046 | 0.006
12 | PPIL4 (UniProt Q8WUA2) | 0.006 | -0.02 | -0.06 | -0.007 | 0.145 | 0.001 | 0 | 0.04 | 0.045 | 0 | -0.024 | -0.253 (active) | 0.043 | 0.011 | -0.051 | 0.047 | 0.007 | -0.03 | 0.022 | -0.098
13 | POLR2A (UniProt P24928) | -0.009 | -0.049 | 0.064 | 0.018 | 0.001 | 0.002 | 0.071 | -0.023 | -0.024 | 0.024 | 0.093 | -0.034 | 0.006 | 0.004 | -0.058 | 0.022 | 0.041 | 0.007 | -0.052 | 0.156
14 | PSMD13 (UniProt Q9UNM6) | 0.03 | 0.034 | -0.068 | -0.029 | 0.064 | -0.05 | -0.048 | -0.016 | -0.05 | -0.041 | 0.075 | 0.217 | 0.008 | -0.288 (active) | 0.012 | 0.043 | -0.01 | 0.009 | 0.02 | 0.038
15 | POMP (UniProt Q9Y244) | 0.024 | 0.075 | -0.069 | 0.076 | 0.145 | -0.023 | -0.023 | 0.016 | -0.045 | 0.054 | 0.097 | -0.049 | 0.008 | 0.581 (active) | -0.005 | 0.021 | -0.018 | -0.059 | -0.02 | -0.004
16 | PSMC1 (UniProt P62191) | 0.024 | 0.033 | -0.038 | -0.069 | 0.026 | -0.064 | -0.06 | -0.012 | -0.073 | -0.073 | 0.038 | 0.129 | -0.015 | -0.342 (active) | 0.042 | 0.092 | -0.003 | -0.038 | 0.031 | 0.051
